This is an account of results in PubChem BioAssay (NCATS).

SMILES strings stand for the structures. Results filed as inconclusive are left out. A number with no mark means an inactive call. The source made the active and inactive calls. Calls follow the shape of the dose curve; as a rule, active = well fitted inhibition curve with a large enough effect; inconclusive = small, poorly fitted or top-dose-only effect; inactive = flat fitted curve, though single readings scatter.
Potency is read from the fitted curve at half-maximal effect.

This assay is described as follows: BET inhibitor-based combinations targeting novel dependencies in MECOM-rearranged (r) AML: AML-191 cell line (AID 2202236; also: nearly all actives have a fitted effect of over 35% in size;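 as to viability (% of control): plate controls were vehicle wells for no effect and wells without cells for full effect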). The conditions noted are these: AML-191 viability, CellTiter-Glo luminescence, 48 h; series mostly up to 46 µM; viability (% of control): at the top concentration. The source says:
Ecotropic viral insertion site 1 (EVI1) is located on chromosome 3q26.2 as part of the MECOM (MDS and EVI1 complex) locus. Under normal hematopoiesis, EVI1 is a regulator of hematopoietic stem cell maintenance and self-renewal and EVI1 levels decrease as the cells differentiate. In approximately 5-10% of de novo acute myeloid leukemia (AML) EVI1 is aberrantly expressed, including Chromosomal inv(3)(q21;q26.2) or t(3;3)(q21;q26.2) alterations (MECOM-r) that account for about 50% of AML with EVI1 overexpression 31. AMLs with high levels of EVI1 have a poor prognosis and an overall survival time averaging between 10-14 months. EVI1 overexpression confers resistance in leukemia cells, highlighting the need to develop new targeted therapies for EVI1 overexpressing AMLs.
Here, we performed an unbiased chemical drug screening by evaluating the single agent activity of a collection of 2,480 oncology-focused, approved and investigational drugs (NCATS Mechanism Interrogation Plates, MIPE v5.0) against a panel of seven AML cell lines. These included four MECOM-r cell-lines (AML-191, AML-194, UCSD-AML1 and HNT-34) and three non-MECOM-r AMLs (MV4-11, OCI-AML3 and SET-2). Exploiting the mechanistic redundancy built in the library, we identified target-level sensitivities in MECOM-r AML cells and relative activity as compared to other AML subtypes.
A collection of 2480 mechanistically annotated dugs (MIPE v5.0) was used to screen four 3q26.2 rearranged AML cell lines and three non-3q26.2 rearranged AML cell lines. This library purposely exploits redundancy by including multiple inhibitors of key onco-targets, while simultaneously encompassing mechanistic diversity, targeting more than 800 distinct mechanisms of action. Briefly, cells were seeded in 5 uL of growth media using a Multidrop Combi dispenser into 1536 well white polystyrene tissue culture treated plates (Corning) at a density of 500cells/well. For each cell-line, for each of the 2480 drugs in MIPE v5.0 library, an 11-point dose curve was generated via a 1536 pin-tool. Plates were incubated for 48 hr at standard incubator conditions, covered by a stainless steel gasketed lid to prevent evaporation. Cell viability was determined by luminescence based, Cell Titer Glo assay (Promega). In detail, 3 uL of Cell Titer Glo were added to each well and plates were incubated at room temperature for 15 min with a stainless-steel lid in place. Luminescence readings were taken using a Viewlux (PerkinElmer) with a 2 s exposure time per plate. Compound dose-response curves were normalized to DMSO and empty well controls on each plate. Quantitative drug activity data from dose-response curves was determined utilizing area Under the Curve (AUC) and Z-transformed AUC (Z-AUC, a mean-centering transformation applied to each individual cell-line screened).
A general note: ATP-based viability assays read luminescence as a measure of living cells.
Consider `COc1ccc(C(=O)N2CCCC2=O)cc1`, for which the “viability (% of control)” value is 120%.
For the compound `CCN1CCN(C(=O)Cc2ccc(Nc3ncc(F)c(Nc4ccc(C(=O)Nc5ccccc5Cl)cc4)n3)cc2)CC1`, the Potency is 6.61 µM (active).
Turning to `CCOC(=O)c1c(C(C#N)=CN)c2ccc(Cl)c(Cl)c2n1C`, the “viability (% of control)” value was 88.4%.
For the compound `C[C@@]12OC(=O)[C@]1([C@@H](O)[C@@H]1C=CCCC1)NC(=O)[C@@H]2CCCl`, the Potency was 0.0263 µM (active).
Consider `CCOP(=O)(OCC)C(C)NC(=O)N(CCCl)N=O` (stereo not given), for which the “viability (% of control)” value is 106%.
Take `CN(C)[C@@H]1C(=O)C(C(N)=O)=C(O)[C@@]2(O)C(=O)C3=C(O)c4c(O)cccc4[C@@](C)(O)[C@H]3[C@H](O)[C@@H]12`: the “viability (% of control)” value was 96.2%.
On to `CCCCCC[C@H]1C(=O)O[C@H](C)[C@H](NC(=O)c2cccc(NC=O)c2O)C(=O)O[C@@H](C)[C@@H]1OC(=O)CC(C)C`, for which the Potency was 0.263 µM (active).
For the compound `O=c1[nH]c2ccccc2n1CCCN1CCC(n2c(=O)[nH]c3cc(Cl)ccc32)CC1`, the “viability (% of control)” value is 99.8%.
`CN[C@@H]1Cc2cccc3[nH]c(=O)n(c23)C1`: the “viability (% of control)” value is 117%.
Take `CC[C@H]1/C=C\C=C/C[C@@H](C)[C@H](O)[C@@](C)(O)C(=O)[C@@H](C)[C@H](O)[C@@H](C)C(=O)[C@@H](C)[C@H](O)[C@@H](C)/C=C\C(=O)O[C@@H]2[C@H](C)[C@H](CC1)O[C@]1(CC[C@H](C)[C@H](C[C@@H](C)O)O1)[C@H]2C`: the Potency is 1.18 µM (active).
As for `Cc1c(N)nc([C@H](CC(N)=O)NC[C@@H](N)C(N)=O)nc1C(=O)N[C@H](C(=O)N[C@@H](C)[C@H](O)[C@@H](C)C(=O)N[C@@H](C(=O)NCCc1nc(-c2nc(C(=O)NCCC[S+](C)C)cs2)cs1)[C@@H](C)O)C(O[C@H]1O[C@H](CO)[C@H](O)[C@@H](O)[C@H]1O[C@H]1O[C@H](CO)[C@@H](O)[C@H](OC(N)=O)[C@@H]1O)c1cnc[nH]1` (stereo not given in full), the “viability (% of control)” value is 83.7% [at 15.6 µM].
As to `COc1ccc(C(=O)c2c(C)n(CCN3CCOCC3)c3ccccc23)cc1`, the Potency was 2.63 µM (active).
`O=C(O)CNC(=O)C1C(=O)N(C2CCCCC2)C(=O)N(C2CCCCC2)C1=O`: the “viability (% of control)” value is 96.5%.
Take `CC[C@@]1(O)C(=O)OCc2c1cc1n(c2=O)Cc2cc3ccccc3nc2-1`: the Potency was 0.0209 µM (active).
Take `CC(=O)N1N=C(c2ccc(N)cc2)c2cc3c(cc2C[C@H]1C)OCO3`: the “viability (% of control)” value was 96.8%.
For `C[C@]12CC[C@@H]3c4ccc(OC(=O)N(CCCl)CCCl)cc4CC[C@H]3[C@@H]1CC[C@@H]2OP(=O)(O)O`, the “viability (% of control)” value is 105%.
For the compound `Cn1c(COP(=O)(NCCBr)NCCBr)cnc1[N+](=O)[O-]`, the “viability (% of control)” value was 112%.
The same measure, in the same setting: to `CSCC[C@@H](NC(=O)[C@@H](Cc1ccccc1)NC(=O)CNC(=O)CNC(=O)[C@@H](N)Cc1ccc(O)cc1)C(=O)O` belongs 112%; to `O=P1(NCCCl)OCCCN1CCCl` (stereo not given), 113%.
Turning to `C[C@@H]1C[C@@H]([C@H](O)CC2CC(=O)NC(=O)C2)C(=O)[C@@H](C)C1`, the Potency was 0.742 µM (active).
The same measure, in the same setting: next, `C/C=C(\C)C(=O)N[C@@H](c1ccccc1)[C@@H](O)C(=O)O[C@H]1C[C@@]2(O)[C@@H](OC(=O)c3ccccc3)[C@@H]3[C@]4(OC(C)=O)CO[C@@H]4C[C@H](O)[C@@]3(C)C(=O)[C@H](OC(C)=O)C(=C1C)C2(C)C`: 0.0468 µM (active).
Consider `N#CC(O[C@@H]1O[C@H](CO[C@@H]2O[C@H](CO)[C@@H](O)[C@H](O)[C@H]2O)[C@@H](O)[C@H](O)[C@H]1O)c1ccccc1` (stereo not given in full), for which the “viability (% of control)” value was 92.2%.
Turning to `c1ccc2c(CN3CCNCC3)cccc2c1`, the “viability (% of control)” value was 104%.
`CC1=C(O)C(=O)C=C2C1=CC=C1[C@@]2(C)CC[C@@]2(C)[C@@H]3C[C@](C)(C(=O)O)CC[C@]3(C)CC[C@]12C`: the Potency was 0.934 µM (active).
`C[C@]12CC[C@H]3[C@@H](CC[C@@]45O[C@@H]4C(O)=C(C#N)C[C@]35C)[C@@H]1CC[C@@H]2O`: the “viability (% of control)” value was 99.8%.
Turning to `CC(C)(C)c1cc(C=C(C#N)C#N)cc(Br)c1O`, the Potency was 18.6 µM (active).
`CC(O)(CS(=O)(=O)c1ccc(F)cc1)C(=O)Nc1ccc(C#N)c(C(F)(F)F)c1` (stereo not given): the “viability (% of control)” value was 89.4%.
The same measure, in the same setting: next, `Cc1cc(SCc2sc(-c3ccc(C(F)(F)F)c(F)c3)nc2C)ccc1OCC(=O)O`: 87.3%; `CN(C)CCN(C)CCc1ccc(Cl)c(Cl)c1`: 87.1%; `CN(C)NC(=O)CCC(=O)O`: 83.8%.
Same read-out and setting: next, `CN1C(=O)[C@@H](NC(=O)[C@H](CCC(F)(F)F)[C@H](CCC(F)(F)F)C(N)=O)N=C(c2ccccc2)c2ccccc21`: 111%.
As to `Cc1[nH]ncc1-c1cc2nc([C@@H]3CC4CCN3CC4)[nH]c(=O)c2s1`, the Potency is 8.33 µM (active).
Consider `O=C(O)C(=O)c1cn(Cc2ccccc2)c2ccc(-c3ccc(OC(F)(F)F)cc3)cc12`, for which the “viability (% of control)” value is 92.7%.
For the compound `CC(=O)OC[C@H]1O[C@@H]([S-])[C@H](OC(C)=O)[C@@H](OC(C)=O)[C@@H]1OC(C)=O.CC[PH+](CC)CC.[Au]`, the Potency was 1.05 µM (active).
For the compound `C[C@H](Nc1ncnc2nc[nH]c12)c1nc2ccc(F)cc2c(=O)n1-c1ccccc1`, the Potency is 5.25 µM (active).
As for `COC(=O)[C@@H](N)CCCN=C(N)N[N+](=O)[O-]`, the “viability (% of control)” value is 108%.
Take `Fc1ccc(C(OCCN2CCN(CCCc3ccccc3)CC2)c2ccc(F)cc2)cc1`: the Potency was 18.6 µM (active).
Turning to `C#C[C@]1(O)C=C[C@H]2[C@@H]3CCC4=CC(=O)CC[C@@H]4[C@H]3CC[C@@]21CC`, the “viability (% of control)” value is 86.2%.
Still for that read-out and setting: next, `C[C@H]1[C@H](O)[C@@H](C)/C=C/C=C/CC/C=C/C=C/C=C/C=C/[C@H](O[C@@H]2O[C@H](C)[C@@H](O)[C@H](N)[C@@H]2O)C[C@@H]2O[C@](O)(C[C@@H](O)[C@H](O)CC[C@@H](O)C[C@@H](O)C[C@@H](O)CC(=O)O[C@H]1C)C[C@H](O)[C@H]2C(=O)O`: 99.6%.
As to `CC(C)[C@]12O[C@H]1[C@@H]1O[C@@]13[C@@]1(C)CCC4=C(COC4=O)[C@@H]1C[C@@H]1O[C@@]13C2=O`, the Potency is 0.0833 µM (active).
